Structures can show the parent of a compound that is named as a salt.
Columns and labels:
HCC1937 = test: relative cell viability, compound + erastin, vs DMSO (fraction of DMSO control); higher = less growth inhibition; details: 72 h
MDA-MB-231 = test: as above; details: 72 h
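Further: viability read by CCK-8 kit in 96-well plates, part of a combination screen pairing lipid-metabolism-targeting compounds with erastin.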

SMILES | relative cell viability (HCC1937) | relative cell viability (MDA-MB-231)
COc1cc([C@@H]2Oc3c(O)cc([C@H]4Oc5cc(O)cc(O)c5C(=O)[C@@H]4O)cc3[C@H]2CO)ccc1O [Silychristin] + CCOc1ccccc1-n1c(C(C)N2CCN(C(=O)COc3ccc(Cl)cc3)CC2)nc2ccccc2c1=O [erastin] | 0.584 | 0.685
CCCc1c(-c2ccccc2)[nH]n(-c2ccccn2)c1=O [APX-115 free base] + CCOc1ccccc1-n1c(C(C)N2CCN(C(=O)COc3ccc(Cl)cc3)CC2)nc2ccccc2c1=O [erastin] | 0.615 | 0.625
C[C@@H](Nc1nc(N[C@H](C)C(F)(F)F)nc(-c2cccc(Cl)n2)n1)C(F)(F)F [Vorasidenib] + CCOc1ccccc1-n1c(C(C)N2CCN(C(=O)COc3ccc(Cl)cc3)CC2)nc2ccccc2c1=O [erastin] | 0.607 | 0.68
CC1(N)CCN(c2cnc(-c3cccc(Cl)c3Cl)c(N)n2)CC1 [SHP099 hydrochloride] + CCOc1ccccc1-n1c(C(C)N2CCN(C(=O)COc3ccc(Cl)cc3)CC2)nc2ccccc2c1=O [erastin] | 0.729 | 0.647
C[C@]12CC[C@@H](O)C[C@@H]1CC[C@@H]1[C@@H]2CC[C@]2(C)C(=O)CC[C@@H]12 [Androsterone] + CCOc1ccccc1-n1c(C(C)N2CCN(C(=O)COc3ccc(Cl)cc3)CC2)nc2ccccc2c1=O [erastin] | 0.763 | 0.564
O=C(O)c1cc2c(Cl)c(N3CCN(S(=O)(=O)c4c(Cl)cccc4Cl)CC3)ccc2o1 [Vonafexor] + CCOc1ccccc1-n1c(C(C)N2CCN(C(=O)COc3ccc(Cl)cc3)CC2)nc2ccccc2c1=O [erastin] | 0.846 | 0.989
CCc1ccc(N(CC(C)C)S(=O)(=O)c2ccc(OCC3CCOCC3)c(CO)c2)cc1 + CCOc1ccccc1-n1c(C(C)N2CCN(C(=O)COc3ccc(Cl)cc3)CC2)nc2ccccc2c1=O [erastin] | 0.508 | 0.604
CC(C)(Oc1ccc(C(=O)c2ccc(Cl)cc2)cc1)C(=O)O [Fenofibric acid] + CCOc1ccccc1-n1c(C(C)N2CCN(C(=O)COc3ccc(Cl)cc3)CC2)nc2ccccc2c1=O [erastin] | 0.677 | 0.915
CC[C@H](C)C(=O)O[C@H]1C[C@@H](C)C=C2C=C[C@H](C)[C@H](CC[C@@H]3C[C@@H](O)CC(=O)O3)[C@H]21 [Lovastatin] + CCOc1ccccc1-n1c(C(C)N2CCN(C(=O)COc3ccc(Cl)cc3)CC2)nc2ccccc2c1=O [erastin] | 0.804 | 0.569
O=C(NC1CCN(CCCCC2(C(=O)NCC(F)(F)F)c3ccccc3-c3ccccc32)CC1)c1ccccc1-c1ccc(C(F)(F)F)cc1 [Lomitapide] + CCOc1ccccc1-n1c(C(C)N2CCN(C(=O)COc3ccc(Cl)cc3)CC2)nc2ccccc2c1=O [erastin] | 0.201 | 0.436
COc1c(/C=C/C(=O)c2ccc(O)cc2)ccc(O)c1CC=C(C)C + CCOc1ccccc1-n1c(C(C)N2CCN(C(=O)COc3ccc(Cl)cc3)CC2)nc2ccccc2c1=O [erastin] | 0.58 | 0.749
CC(=O)N1CCN(c2ccc(OCC3COC(Cn4ccnc4)(c4ccc(Cl)cc4Cl)O3)cc2)CC1 (configuration not stated) [Ketoconazole] + CCOc1ccccc1-n1c(C(C)N2CCN(C(=O)COc3ccc(Cl)cc3)CC2)nc2ccccc2c1=O [erastin] | 0.884 | 0.602
C=C(C)[C@@H]1CC[C@]2(C)CC[C@]3(C)[C@H](CC[C@@H]4[C@@]5(C)CCC(=O)C(C)(C)[C@@H]5CC[C@]43C)[C@@H]12 + CCOc1ccccc1-n1c(C(C)N2CCN(C(=O)COc3ccc(Cl)cc3)CC2)nc2ccccc2c1=O [erastin] | 0.608 | 0.594
O=C(O)Cn1nnc(-c2cc(N3CCC(Oc4cc(F)ccc4Br)CC3)no2)n1 + CCOc1ccccc1-n1c(C(C)N2CCN(C(=O)COc3ccc(Cl)cc3)CC2)nc2ccccc2c1=O [erastin] | 0.529 | 0.679
CN(C)C(=N)NC(=N)N [Metformin hydrochloride] + CCOc1ccccc1-n1c(C(C)N2CCN(C(=O)COc3ccc(Cl)cc3)CC2)nc2ccccc2c1=O [erastin] | 0.943 | 1.03
Nc1ncnc2c1ncn2[C@@H]1O[C@H](COP(=O)(O)O)[C@@H](O)[C@H]1O [Adenosine 5'-monophosphate] + CCOc1ccccc1-n1c(C(C)N2CCN(C(=O)COc3ccc(Cl)cc3)CC2)nc2ccccc2c1=O [erastin] | 0.642 | 0.716
COc1ccc([C@@H]2OC[C@H]3[C@@H]2CO[C@@H]3c2ccc(O[C@@H]3O[C@H](CO)[C@@H](O)[C@H](O)[C@H]3O)c(OC)c2)cc1OC [Forsythin] + CCOc1ccccc1-n1c(C(C)N2CCN(C(=O)COc3ccc(Cl)cc3)CC2)nc2ccccc2c1=O [erastin] | 0.718 | 0.754
O=C(Oc1ccc([N+](=O)[O-])cc1)N1CCN(Cc2cccc(Oc3ccccc3)c2)CC1 + CCOc1ccccc1-n1c(C(C)N2CCN(C(=O)COc3ccc(Cl)cc3)CC2)nc2ccccc2c1=O [erastin] | 0.199 | 0.312

SMILES | relative cell viability (HCC1937) | relative cell viability (MDA-MB-231)
CCNC1(C(N)=O)CCN(c2ncnc3c2nc(-c2ccccc2Cl)n3-c2ccc(Cl)cc2)CC1 [Otenabant] + CCOc1ccccc1-n1c(C(C)N2CCN(C(=O)COc3ccc(Cl)cc3)CC2)nc2ccccc2c1=O [erastin] | 0.441 | 0.459
CCc1ccc(CCOc2ccc(CC3SC(=O)NC3=O)cc2)nc1 (configuration not stated) [Pioglitazone] + CCOc1ccccc1-n1c(C(C)N2CCN(C(=O)COc3ccc(Cl)cc3)CC2)nc2ccccc2c1=O [erastin] | 0.803 | 0.551
Nc1ccc(C(=O)O)c(O)c1 [Aminopar] + CCOc1ccccc1-n1c(C(C)N2CCN(C(=O)COc3ccc(Cl)cc3)CC2)nc2ccccc2c1=O [erastin] | 0.773 | 0.664
CCN(CC)CCCC(C)Nc1c2ccc(Cl)cc2nc2ccc(OC)cc12 (configuration not stated) [Quinacrine dihydrochloride] + CCOc1ccccc1-n1c(C(C)N2CCN(C(=O)COc3ccc(Cl)cc3)CC2)nc2ccccc2c1=O [erastin] | 0.164 | 0.299
O=C(O)CCCc1cc2cc(Cl)ccc2n1S(=O)(=O)c1ccc2ncsc2c1 [Lanifibranor] + CCOc1ccccc1-n1c(C(C)N2CCN(C(=O)COc3ccc(Cl)cc3)CC2)nc2ccccc2c1=O [erastin] | 0.672 | 0.886
O=C1/C(=C/c2cccs2)CC/C1=C\c1cccs1 + CCOc1ccccc1-n1c(C(C)N2CCN(C(=O)COc3ccc(Cl)cc3)CC2)nc2ccccc2c1=O [erastin] | 0.514 | 0.658
O=C(Nc1cccnn1)N1CCC(=Cc2cccc(Oc3ccc(C(F)(F)F)cn3)c2)CC1 + CCOc1ccccc1-n1c(C(C)N2CCN(C(=O)COc3ccc(Cl)cc3)CC2)nc2ccccc2c1=O [erastin] | 0.667 | 0.554
Fc1ccc(-c2c3cccc(C(F)(F)F)c3nn2Cc2ccc(F)cc2Cl)cc1 + CCOc1ccccc1-n1c(C(C)N2CCN(C(=O)COc3ccc(Cl)cc3)CC2)nc2ccccc2c1=O [erastin] | 0.797 | 0.509
COc1cc(C(C)=O)ccc1O [Acetovanillone] + CCOc1ccccc1-n1c(C(C)N2CCN(C(=O)COc3ccc(Cl)cc3)CC2)nc2ccccc2c1=O [erastin] | 0.508 | 0.666
COc1ccc2c(c1)CCC1C2CCC2(C)C(NCCCCCCN3C(=O)C=CC3=O)CCC12 (configuration not stated) + CCOc1ccccc1-n1c(C(C)N2CCN(C(=O)COc3ccc(Cl)cc3)CC2)nc2ccccc2c1=O [erastin] | 0.47 | 0.67
C[C@H](CCOc1cccc(CC(=O)O)c1)N(Cc1cccc(C(F)(F)F)c1Cl)CC(c1ccccc1)c1ccccc1 [RGX-104 free Acid] + CCOc1ccccc1-n1c(C(C)N2CCN(C(=O)COc3ccc(Cl)cc3)CC2)nc2ccccc2c1=O [erastin] | 0.564 | 0.488
CCCc1cc(-c2nc(-c3ccc(C)cc3)cs2)ccn1 [Fatostatin] + CCOc1ccccc1-n1c(C(C)N2CCN(C(=O)COc3ccc(Cl)cc3)CC2)nc2ccccc2c1=O [erastin] | 0.534 | 0.595
c1cc(-c2cnn3cc(-c4ccc(OCCN5CCCCC5)cc4)cnc23)ccn1 [Dorsomorphin] + CCOc1ccccc1-n1c(C(C)N2CCN(C(=O)COc3ccc(Cl)cc3)CC2)nc2ccccc2c1=O [erastin] | 0.137 | 0.405
C=C(C)[C@@H]1CC[C@]2(CO)CC[C@]3(C)[C@H](CC[C@@H]4[C@@]5(C)CC[C@H](O)C(C)(C)[C@@H]5CC[C@]43C)[C@@H]12 [Betulin] + CCOc1ccccc1-n1c(C(C)N2CCN(C(=O)COc3ccc(Cl)cc3)CC2)nc2ccccc2c1=O [erastin] | 0.524 | 0.32
CCCCCCCCCc1ccc(B(O)O)cc1 [4-Nonylphenylboronic acid] + CCOc1ccccc1-n1c(C(C)N2CCN(C(=O)COc3ccc(Cl)cc3)CC2)nc2ccccc2c1=O [erastin] | 0.9 | 0.358
O=C(Nc1ccccc1)N1CCN(c2nc(-c3ccccc3)ns2)CC1 + CCOc1ccccc1-n1c(C(C)N2CCN(C(=O)COc3ccc(Cl)cc3)CC2)nc2ccccc2c1=O [erastin] | 0.559 | 0.353
NC(N)=NN=Cc1cccc(Cl)c1Cl [Raphin1] + CCOc1ccccc1-n1c(C(C)N2CCN(C(=O)COc3ccc(Cl)cc3)CC2)nc2ccccc2c1=O [erastin] | 0.556 | 0.558
O=C(ON1C(=O)CCC1=O)N1CCN(C(c2ccc(Cl)cc2)c2ccc(Cl)cc2)CC1 [Cravatt Reagent] + CCOc1ccccc1-n1c(C(C)N2CCN(C(=O)COc3ccc(Cl)cc3)CC2)nc2ccccc2c1=O [erastin] | 0.886 | 0.772

From the supplement of paper PMC9492666
